Inconclusive results are not listed. Calls of active or inactive are those of the source. Calls follow the shape of the dose curve; as a rule, active = well fitted inhibition curve with a large enough effect in the signal ratio in the repeat runs (not every such curve was filed as active); inconclusive = weak or mixed curves, or effect the other way; inactive = flat fitted curve, though single readings scatter; the % refers to the signal ratio.
experiment: cAMP Responsive Elements (CRE) small molecule antagonists, cell-based qHTS assay (AID 1963591); details: CRE-bla HEK293T, beta-lactamase FRET ratio; series mostly up to 92.4 µM; activity change, negative = inhibition: at the top concentration
From the text: U.S. Tox21 Program National Center for Advancing Translational Sciences [NCATS] Division of Preclinical Innovation [DPI] U.S. Environmental Protection Agency [EPA] National Institutes of Environmental Health Sciences [NIEHS] National Toxicology Program [NTP] U.S. Food and Drug Administration [FDA] Tox21 Assay Overview: CREB (cyclic-AMP Responsive Element Binding Protein) is a cellular transcription factor. It binds to certain DNA sequences called cAMP Responsive Elements (CRE) and regulates the transcription of the genes. […] This cell line can be used to find agonists/antagonists of the cyclic AMP signaling pathway. The activation of the report gene under culture conditions can be detected by fluorescence intensity. This cell line has been used to screen the Tox21 10K compound library to […].
Tox21 Assay Protocol Summary: CRE-bla Hek 293T cells were suspended in assay medium (DMEM containing 10% dialyzed FBS, 0.1 mM NEAA, 1 mM sodium pyruvate and 25 mM HEPES) and dispensed at 2,000 cells/4 uL /well into 1536-well black wall/clear bottom plates using a Multidrop Combi (ThermoFisher Scientific, Waltham, MA) dispenser. After the assay plates were incubated at 37 C/5% CO2 for 18 hrs, 23 nL of compounds dissolved in DMSO, positive controls or DMSO only was transferred to the assay plate by a pintool workstation (Kalypsys, San Diego, CA), followed by addition of 1 […] uL of 1.25uM NKH477 (0.25 uM as final concentration) in assay medium using a Flying Reagent Dispenser (Aurora Discovery, San Diego, CA). The plates were incubated at 37 C and 5% CO2 for 3 hrs. Then 1 uL of LiveBLAzer B/G FRET substrate (Invitrogen, Carlsbad, CA) was added to each well using Bioraptr Flying Reagent Dispenser (FRD, Aurora Discovery, San Diego, CA). The plates were incubated at room temperature for 2 h.
% is scaled to controls: 0 for no effect and ±100 for the full control effect; potency is read from the fitted curve at half-maximal effect.

Row | Compound | activity change, negative = inhibition | Potency
1 | CCOC(=O)C(=O)CCc1ccccc1 | -11.3% [at 42.4 µM] (inactive) | –
2 | COc1cc(-c2ccc(N=C=O)c(OC)c2)ccc1N=C=O | -7.23% [at 42.4 µM] (inactive) | –
3 | CC(=O)OCC(=O)[C@@]1(O)CC[C@H]2[C@@H]3CCC4=CC(=O)C=C[C@]4(C)[C@@]3(F)[C@@H](O)C[C@@]21C | 1.93% [at 42.4 µM] (inactive) | –
4 | C=Cc1ccccc1 | 3.56% (inactive) | –
5 | CN1CCCCC1CCN1c2ccccc2Sc2ccc(S(C)=O)cc21 (stereo not given) | 17.9% [at 42.4 µM] (inactive) | –
6 | CCCC(C)C(=O)OCC (stereo not given) | -2.47% (inactive) | –
7 | C[Si]1(C)N[Si](C)(C)N[Si](C)(C)N1 | -1.48% (inactive) | –
8 | CCCCCCCCCOC(=O)c1ccccc1C(=O)OCCCCCCCCC | -2.97% (inactive) | –
9 | CCCCCCCCCCCCOC(=O)c1ccc(O)cc1 | -1.37% (inactive) | –
10 | Cc1cc(S(=O)(=O)O)ccc1N=Nc1c(O)ccc2ccccc12 | -0.153% (inactive) | –
11 | NC(=O)CC[C@@H](N)C(=O)O | 0.576% [at 42.4 µM] (inactive) | –
12 | CC(C)(O)CCCC1=CCC(C=O)CC1 (stereo not given) | -9.21% (inactive) | –
13 | CN1C(=O)c2ccc([N+](=O)[O-])cc2C1=O | -5.61% (inactive) | –
14 | C=CC(=O)OCC[N+](C)(C)C | 4.74% (inactive) | –
15 | Cc1nnc(C(=O)NC(C)(C)c2nc(C(=O)NCc3ccc(F)cc3)c(O)c(=O)n2C)o1 | 0.405% [at 42.4 µM] (inactive) | –
16 | CC(=O)Nc1cc(S(=O)(=O)O)cc2cc(S(=O)(=O)O)c(N=Nc3ccccc3)c(O)c12 | 3.95% (inactive) | –
17 | C=C(C)C(=O)OCCN(C)C | -2.98% (inactive) | –
18 | CC(=O)NO | 6.84% [at 42.4 µM] (inactive) | –
19 | O=C1OC(=O)c2cccc3cccc1c23 | 3.01% (inactive) | –
20 | Cc1ncc([N+](=O)[O-])n1CC(C)O (stereo not given) | -6.68% [at 42.4 µM] (inactive) | –

Row | Compound | activity change, negative = inhibition | Potency
21 | O=C1OC(O)C(C(Cl)Cl)=C1Cl (stereo not given) | – | 44.6 µM (active)
22 | CC1(C)C(=O)N(CO)C(=O)N1CO | -7.19% (inactive) | –
23 | Cc1cc(=O)oc2cc(O[C@@H]3SC[C@@H](O)[C@H](O)[C@H]3O)ccc12 | -4.46% [at 42.4 µM] (inactive) | –
24 | C[C@@H]1C[C@H]2[C@@H]3CCC4=CC(=O)C=C[C@]4(C)[C@@]3(F)[C@@H](O)C[C@]2(C)[C@@]1(O)C(=O)CO | -9.77% (inactive) | –
25 | NCCOCCOCCN | -9.85% (inactive) | –
26 | CCCCCCCCCCCCCCCCCCN(C)C | -8.23% [at 42.4 µM] (inactive) | –
27 | COc1cc2nc(N3CCN(C(=O)c4ccco4)CC3)nc(N)c2cc1OC | 4.27% [at 18.9 µM] (inactive) | –
28 | CCOC(=O)C(C)(C)C | -9.92% (inactive) | –
29 | COCCOCCOCCOC | 3.04% (inactive) | –
30 | Cc1cccn2c(=O)c(-c3nnn[nH]3)cnc12 | 5.45% [at 18.9 µM] (inactive) | –
31 | CCCCC1CCCCC(=O)O1 (stereo not given) | -3.12% (inactive) | –
32 | C=CC(C)(O)CCCC(C)CCCC(C)CCCC(C)C (stereo not given) | -3.17% (inactive) | –
33 | CN1CCN(N)CC1 | 0.0657% [at 42.4 µM] (inactive) | –
34 | ON=C1CCCC1 | 14.2% (inactive) | –
35 | Nc1nc(N)c(-c2ccccc2)s1 | 0.28% [at 42.4 µM] (inactive) | –
36 | O=C(O)CCCCCCC(=O)O | 0.526% (inactive) | –
37 | CCCC(=O)OCCC(C)C | 0.301% (inactive) | –
38 | CC(C)=CCC[C@@](C)(O)[C@H]1CC=C(C)CC1 | 12.4% [at 42.4 µM] (inactive) | –
39 | N#C[C@@H]1CC(F)(F)CN1C(=O)CNC1CC2CCC(C1)N2c1ncccn1 (stereo not given in full) | 1.6% (inactive) | –
40 | CCCCCCCCOS(=O)(=O)O | -4.38% (inactive) | –
